Source: PubChem
AmpC no deterg = AmpC beta-lactamase inhibition without detergent; P00811; 330,000 tested, 0.52% active; AmpC nitrocefin hydrolysis, absorbance 480 nm, 0.0001% Triton; AID 485341; Potency, µM (highest dose often 57.1 µM), without a hit: top-dose activity change, negative = inhibition, hits mostly inhibitors;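 also: plate controls were no compound for no effect and no enzyme for full effect; nearly all actives have a fitted effect of over 20% in size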
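AmpC (5.3 nM in the dispensed reagent) in 20 mM phosphate pH 7.0 with 0.01% (detergent screen) or 0.0001% Triton X-100 was preincubated with compounds for 15 min at room temperature. Nitrocefin was then added from an 800 uM solution, and hydrolysis was followed at 480 nm.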
SARS PLP yeast = SARS-CoV PLP inhibition in yeast; S. cerevisiae expressing SARS-CoV PLpro, growth rescue; Potency, µM (titrated, usually from 32.9 µM), for inactives: top-dose activity, positive = growth rescue, hits mostly activators; 330,000 tested, 0.19% active; calls by dose curve; also: 0% is about no effect; nearly all actives have a fitted effect of over 55% in size
Giardia FBPA inh-1 = blocks Giardia fructose-bisphosphate aldolase activity; A8B2U2; purified Giardia FBPA; Potency, µM (highest dose often 59.6 µM), without a hit: at the top dose activity, negative = inhibition, actives largely listed as inhibitors; 290,000 tested, 0.71% active; also: % is scaled to controls: 0 for no effect and ±100 for the full control effect; nearly all actives have a fitted effect of over 55% in size
Target sequence (A8B2U2 whole entry, looked up): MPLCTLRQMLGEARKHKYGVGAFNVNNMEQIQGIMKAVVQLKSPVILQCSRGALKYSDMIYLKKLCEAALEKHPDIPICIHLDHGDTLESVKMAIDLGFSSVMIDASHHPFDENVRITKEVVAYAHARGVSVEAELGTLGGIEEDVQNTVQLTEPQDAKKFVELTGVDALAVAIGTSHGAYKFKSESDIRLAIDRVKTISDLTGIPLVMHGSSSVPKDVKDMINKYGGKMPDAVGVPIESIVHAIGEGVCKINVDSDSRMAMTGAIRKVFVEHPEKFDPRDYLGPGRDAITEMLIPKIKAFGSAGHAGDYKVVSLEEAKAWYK
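Giardia FBPA (40 nM reagent) was preincubated 10 min at RT with compound (up to 57.5 uM final), then substrate plus GAPDH/TPI/NAD/arsenate coupling system with diaphorase/resazurin was added; resorufin fluorescence (525/598 nm) was read after 20 min.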
AmpC inh detg = blocks E. coli AmpC beta-lactamase in detergent assay; P00811; AmpC hydrolysis of nitrocefin, absorbance 480 nm, 0.01% Triton; Potency, µM (titrated, usually from 114 µM), without a hit: at the top dose activity change, negative = inhibition, most hits filed as inhibitors; 370,000 tested, 0.041% active; AID 485294;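 also: 0% = no-compound wells and -100% = no-enzyme wells; nearly all actives have a fitted effect of over 25% in size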
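20 mM phosphate pH 7.0 + 0.01% (detergent screen) or 0.0001% Triton X-100; 5.3 nM AmpC reagent; cpd preinc 15 min RT; nitrocefin (800 uM stock) to start; A480 q20 s × 4 min; Activity was normalised to no-enzyme and no-compound control wells.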
NS1 inh = blocks influenza NS1 protein function. Potency, µM (series often up to 46.1 µM), without a hit: at the highest dose activity, positive = more growth. 270,000 tested, 0.4% active; calls by dose curve; also: actives are rising curves; nearly all actives have a fitted effect of over 50% in size
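Compounds were scored for reversing the slow growth caused by influenza A NS1 in S. cerevisiae, measured by optical density at 600 nm. Assay medium contained 2% galactose at pH 6.0; NS1-free yeast of the same strain were the positive control.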
Giardia growth = Giardia lamblia growth inhibition; shares compounds with Giardia FBPA inh-1; Giardia lamblia trophozoite growth inhibition; Potency, µM (doses to about 57.5 µM), without a hit: at the highest dose activity change, negative = inhibition, actives largely listed as inhibitors; 1,500 tested, 5% active; AID 2785;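 also: trophozoites exposed to compound for 48 h at 37 °C; % is scaled to controls: 0 for no effect and ±100 for the full control effect; nearly all actives have a fitted effect of over 70% in size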
Mammalian tox = toxic to mammalian cells in Giardia aldolase counter-screen. shares compounds with Giardia FBPA inh-1. mammalian cell viability counter-screen, qHTS. Potency, µM (highest dose often 57.5 µM), for inactives: at the top dose viability change, negative = toxicity, most hits filed as inhibitors. 1,500 tested, 4% active. AID 2786;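 also: Chinese hamster ovary cells used as mammalian cytotoxicity surrogate; viability measured as cellular ATP by luminescence; compound exposure lasted 48 h before reading; % is scaled to controls: 0 for no effect and ±100 for the full control effect; nearly all actives have a fitted effect of over 60% in size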
Giardia FBPA inh-2 = confirmation of Giardia fructose-bisphosphate aldolase inhibitors; Potency, µM (top dose mostly 57.5 µM), inactives show top-dose activity change, negative = inhibition, most hits filed as inhibitors; shares compounds with Giardia FBPA inh-1; 1,500 tested, 5% active; purified Giardia aldolase enzyme activity, qHTS; AID 2787; also: % is scaled to controls: 0 for no effect and ±100 for the full control effect; nearly all actives have a fitted effect of over 45% in size
Rabbit FBPA inh = selectivity test for Giardia aldolase inhibitors: rabbit aldolase; 1,500 tested, 4% active; Rabbit muscle FBPA enzyme inhibition, selectivity counter-screen; Potency, µM (titrated, usually from 57.5 µM), without a hit: top-dose activity, negative = inhibition, hits mostly inhibitors; shares compounds with Giardia FBPA inh-1; also: % is scaled to controls: 0 for no effect and ±100 for the full control effect; nearly all actives have a fitted effect of over 60% in size
Target sequence (P00883 whole entry, looked up): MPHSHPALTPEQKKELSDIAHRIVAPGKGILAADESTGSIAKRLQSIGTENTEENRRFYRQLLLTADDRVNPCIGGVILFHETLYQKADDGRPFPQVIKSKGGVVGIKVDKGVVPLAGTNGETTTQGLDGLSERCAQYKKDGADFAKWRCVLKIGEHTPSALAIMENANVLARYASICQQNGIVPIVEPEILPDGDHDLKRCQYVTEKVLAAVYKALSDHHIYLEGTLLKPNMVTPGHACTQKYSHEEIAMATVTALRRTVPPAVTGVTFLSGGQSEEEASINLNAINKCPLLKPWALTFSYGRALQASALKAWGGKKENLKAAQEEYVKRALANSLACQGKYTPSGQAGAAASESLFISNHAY
GAPDH coupling = GAPDH inhibition flagged for Giardia aldolase hits; 1,500 tested, 6% active; shares compounds with Giardia FBPA inh-1; GAPDH coupling enzyme counterscreen, biochemical, qHTS; Potency, µM (highest dose often 57.5 µM), inactives show top-dose activity change, negative = inhibition, hits mostly inhibitors; also: % is scaled to controls: 0 for no effect and ±100 for the full control effect; nearly all actives have a fitted effect of over 55% in size
Active calls of the source: *; ? = inconclusive; nt = no result shown; [ ] = another dose, or the depositor's remark. A selection: hits, their analogues and other compounds. The true share with any hit is near 1.4%. Unless noted, calls follow the shape of the dose curve; as a rule, active = well fitted curve in the direction sought with a large enough effect; inconclusive = small, poorly fitted or top-dose-only effect, or another doubt; inactive = no such curve, though single readings can be large; an effect the other way counts as inactive or inconclusive. Potency is read from the fitted curve at half-maximal effect.

SMILES | AmpC no deterg | SARS PLP yeast | Giardia FBPA inh-1 | AmpC inh detg | NS1 inh | Giardia growth | Mammalian tox | Giardia FBPA inh-2 | Rabbit FBPA inh | GAPDH coupling
CCOC(=O)Cc1csc(NC(=O)c2ccc(OC)c(OC)c2)n1 | -7% | -11% | 1% | 3% | -7% | nt | nt | nt | nt | nt
CCOc1ccccc1NC(=O)CCNS(=O)(=O)c1ccc2c(c1)CCN2C(=O)C1CC1 | nt | nt | nt | -5% | nt | nt | nt | nt | nt | nt
CN(C)C(CNC(=O)CCNC(=O)c1ccccc1Cl)c1ccco1 (stereo not given) | -14% | 3%[6.58 µM] | nt | ? | nt | nt | nt | nt | nt | nt
Cc1[nH]n(-c2ccccc2)c(=O)c1/C=N/Nc1nncc(-c2ccccc2)n1 | -26% | 8% | 7.9µM* | 1% | -8% | ? | 20µM* | -16% | -3% | -8%
Oc1cccc(/C=N/N(Cc2ccccc2)c2ccccc2)c1 | -35% | 0% | -9% | -5% | nt | nt | nt | nt | nt | nt
Cc1cc(F)ccc1N1CCC(N2CCN(C(C)C)C(CCO)C2)CC1 (stereo not given) | -6% | -4% | 0% | 1% | -9% | nt | nt | nt | nt | nt
CCOc1cc(CNc2ccc(O)cc2)cc(Br)c1OCc1ccccc1 | nt | nt | nt | 15% | nt | nt | nt | nt | nt | nt
CCOC(=O)C(C)Sc1nc(-c2ccccn2)ncc1OC (stereo not given) | -10% | 4% | 16µM* | -14% | nt | ? | -28% | -12% | -11% | ?
CN1CC[C@@]2(C)c3cc(O)ccc3N(C)C2O1 (stereo not given in full) | nt | nt | 0.63µM* | nt | nt | ? | -21% | 2.5µM* | 3.5µM* | 4.5µM*
Nc1n[nH]c2cc(=O)n(-c3cccc(C(F)(F)F)c3)nc12 | -11% | 0% | 4% | 5% | nt | nt | nt | nt | nt | nt
COc1ccc(C2CC(=O)N3CN(c4ccccc4F)CSC3=C2C#N)cc1OC (stereo not given) | -20% | 1% | 2.8µM* | ? | -40% | ? | 5% | ? | 32µM* | ?
CCn1c(O)c(C#N)c(C)cc1=O | -23% | 1% | 13µM* | -3% | 0% | ? | 28% | ? | ? | ?
CCCn1nnc(NC(=S)NC(=O)C(C)(C)C)n1 | -13% | 4% | 5.6µM* | ? | -3% | -4%[38.3 µM] | -7% | -1% | -4% | -5%
Cc1ccc2nc(NC(=O)CSc3nccn3-c3ccc(Cl)cc3)sc2c1 | nt | nt | nt | -2% | nt | nt | nt | nt | nt | nt
Cc1cc(C(=O)O)ccc1-c1ccc(/C=C2\SC(=O)N(CC(=O)Nc3ccc4c(c3)OCO4)C2=O)o1 | -46% | 1% | nt | -13% | 8% | nt | nt | nt | nt | nt
O=C(CNC(=O)c1ccccc1F)OCCCOC(=O)CNC(=O)c1ccccc1F | -26% | 0% | nt | ? | nt | nt | nt | nt | nt | nt
CCN(CC)CCOC(=O)c1ccc(NC(=O)c2nn(C)c3c2COc2ccccc2-3)cc1 | nt | nt | nt | 16% | nt | nt | nt | nt | nt | nt
O=C(Nc1ccccc1Cl)c1ccc2c(=O)n3c(nc2c1)CCC3 | -15% | -3% | nt | 4% | nt | nt | nt | nt | nt | nt
CC(C(=O)NC1C(=O)N2C(C(=O)O)=C(CSc3nnnn3C)CSC12)n1cc(Cl)cn1 (stereo not given) | -21% | -1% | 18µM* | -2% | nt | 13%[10.4 µM] | -4% | 1% | 2% | 2%
CC(OC(=O)COc1ccc(C#N)cc1)C(=O)Nc1ccc(Cl)cn1 (stereo not given) | -16% | -3% | nt | ? | nt | nt | nt | nt | nt | nt
Cc1ccc(Oc2ncnc3sccc23)cc1 | 25% | 20% | -3% | ? | 11% | nt | nt | nt | nt | nt
N#CC1=C(S)N(c2ccccc2)C(c2cccs2)NC1=O (stereo not given) | -19% | 3% | 6.3µM* | -5% | ? | -17% | -5% | 5% | 4% | 6%
NC(=S)Nc1ccc(Cl)c(Cl)c1 | -19% | 0% | -4% | -7% | 6% | nt | nt | nt | nt | nt
CCOc1ccc(C(=O)CCC(=O)N(CC)CC(=O)NCc2cccs2)cc1 | 23% | 8% | nt | 3% | nt | nt | nt | nt | nt | nt
O=C(NC(=S)N1CCN(C/C=C/c2ccccc2)CC1)c1ccc(Cl)nc1 | -3% | 3% | 7.9µM* | -6% | -6% | -14%[38.3 µM] | ? | -2% | 4% | -8%
O=C(Nc1nnc(C2=COCCO2)o1)c1ccc(F)cc1 | -15% | -1% | 32µM* | -9% | -23% | ? | 5% | -7% | -12% | -10%
CCCCCC(=O)NNC(=S)NC(=O)c1ccccc1[N+](=O)[O-] | 23% | 0% | -2% | -9% | 2% | nt | nt | nt | nt | nt
